Bioassay records: PubChem, Broad Institute
Vif inh: HIV Vif self-association inhibitors, primary screen, imaging, HEK293T, single point; HEK293T cells, Vif self-association by quenched fluorescence, 24 h; 340,000 compounds, 0.35% hits; inhibition, % at 7.49 µM; in the data active means inhibition above about 50%, passing the limit was not always enough; inconclusive means no clear call, values can overlap the other calls; inactive means below about 31%
FGF22 binding: binders of human FGF22 protein, primary screen, FGF22 synaptogenesis inhibitor project, biophysical, thermal shift, single point. Fibroblast growth factor 22 (Homo sapiens), Q9HCT0. recombinant FGF22 thermal shift, SYPRO orange fluorescence; percent of sucrose octasulfate shift, DMSO zero. activity (Tm shift, normalised), % at 9.99 µM. 340,000 compounds, 1.5% hits. AID 651658, 2012;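 active means mean Tm shift, scaled 0 neutral to 100 positive control, at about 1.3% or above, every replicate too, limit read from the data; inconclusive means no clear call, values can overlap the other calls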
Target sequence (Q9HCT0 whole entry, looked up): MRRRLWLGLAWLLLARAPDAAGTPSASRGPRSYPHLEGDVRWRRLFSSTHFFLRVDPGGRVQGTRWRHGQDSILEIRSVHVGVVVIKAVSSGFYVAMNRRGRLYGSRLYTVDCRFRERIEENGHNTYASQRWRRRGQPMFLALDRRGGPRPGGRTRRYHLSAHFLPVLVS
F508del corr: F508del CFTR correction, initial screen, CFBE line, single point | CFBE cells, YFP halide quenching; stimulated with forskolin plus potentiator P3; % fluorescence drop versus neutral controls | activity (quench increase), % at 7.58 µM | 350,000 compounds, 0.36% hits;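 active means mean added fluorescence quench of at least 8% versus neutral control, with both replicates also reaching 8%; inconclusive means only one of the mean or replicate conditions met; inactive means mean below 8% and not both replicates reaching 8%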;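 further: cells transiently co-express mutant CFTR-F508del with the halide-sensitive YFP; corrector assay measuring rescue of mutant channel to the surface after 24 h compound exposure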
A number is an active result; i = inactive; ? = inconclusive; nt = not tested or not shown. Compounds with a hit are over-represented: about 1.7% of the library has one in this group of screens.

SMILES | Vif inh | FGF22 binding | F508del corr
CCOC(=O)c1cnc(-c2ccccc2)nc1N1CC(C)OC(C)C1 (stereo not drawn) | i | 43.3 | i
C[C@@H]1CN([C@@H](C)CO)C(=O)c2cc(NC(=O)Nc3ccccc3)ccc2O[C@@H](C)CCCCO[C@H]1CN(C)C(=O)C1CCCCC1 | nt | i | i
CCCOP(=O)(OCCC)c1nc(-c2ccccc2)oc1NCc1ccccc1 | i | 43 | i
COC(=O)[C@]1(C)N[C@H](CN(C)C(=O)c2ccccc2)[C@@H]2C(=O)N(Cc3ccccc3)C(=O)[C@@H]21 | i | i | i
COCCNc1nnc(Cc2ccc(Cl)cc2)c(=O)[nH]1 | i | i | i
CCCCCCCn1c(=N)n(CC(O)c2ccco2)c2ccccc21 (stereo not drawn) | i | 44 | i
COc1ccccc1CNC(=O)C[C@H]1C[C@@H]2c3cc(NS(=O)(=O)c4ccc(F)cc4)ccc3O[C@@H]2[C@@H](CO)O1 | nt | i | i
CCOc1cc(/C=C2/C(=N)N3C(=NC2=O)SN=C3S(=O)(=O)C(C)C)ccc1OC(=O)c1ccco1 | i | nt | i
COc1ccccc1-c1ccc([C@@H]2[C@@H](CO)N(C(=O)C3CC3)[C@H]2C#N)cc1 | nt | i | i
CCCC(=O)Nc1ccc2c(c1)OC[C@@H](C)N(C(=O)CN1CCOCC1)C[C@@H](C)[C@H](OC)CN(C)C2=O | nt | i | i
CC1CCN(C(=O)C2COc3ccccc3O2)CC1 (stereo not drawn) | i | i | 15.6
Cc1cc(C)c(S(C)(=O)=O)c(N(C)NC(=O)c2c(F)cccc2F)n1 | i | i | i
Cc1ccc(-n2cc(CN3CCCN(C=O)CC3)c(-c3ccc(F)cc3)n2)cc1 | i | i | i
COc1cc(OC)c(S(=O)(=O)NC(C)C)cc1S(=O)(=O)NC(C)C | i | 43 | i
COc1ccc(-c2cccc(NC(=O)c3ccco3)c2)nn1 | i | i | i
Cc1onc(-c2ccccc2)c1C(=O)N1CCN(S(=O)(=O)c2ccc(OC(F)(F)F)cc2)CC1 | i | i | i
C[C@H](CO)N1C[C@H](C)[C@H](CN(C)C(=O)CCCN(C)C)OCCCC[C@H](C)Oc2ccc(NC(=O)CCC(F)(F)F)cc2C1=O | nt | i | i
Cn1cccc1/C=C1\SC(=Nc2ccccc2)NC1=O | i | i | 14.5
COc1ccc(C)cc1NC(=S)NNC(=O)c1ccccc1Cl | i | nt | nt
CN(CC1CCOCC1)C(=O)c1ccc2nc(Cc3cccc(Cl)c3)oc2c1 | nt | i | i
Cc1noc(C)c1S(=O)(=O)Nc1cccc2c1O[C@@H](CN(C)C(=O)Nc1ccccc1)[C@@H](C)CN([C@H](C)CO)C2=O | nt | i | i
CCCNC(=O)c1cc(C2CCCN(S(=O)(=O)c3cccc4cccnc34)C2)on1 (stereo not drawn) | 73 | i | i
C[C@H]1CN([C@@H](C)CO)C(=O)c2cc(NC(=O)CCCN(C)C)ccc2O[C@H]1CN(C)S(=O)(=O)c1cn(C)cn1 | nt | i | i
CC1(C)CCC(=O)N2CC[C@H]3C[C@H](OC(=O)Nc4ccc5c(c4)OCO5)C[C@@H]1[C@H]32 | i | i | i
CCCCn1c(-c2ccccc2)nnc1-c1ccccc1 | i | nt | nt
SMILES | Vif inh | FGF22 binding | F508del corr
CO[C@H]1CC[C@H]2CCOc3c(C#N)cccc3C(=O)N(C)C[C@H](C)C(=O)N(C)C[C@@H]1O2 | nt | i | i
CCOC(=O)C1=C(C)N(CCO)C(=O)NC1c1ccccc1 (stereo not drawn) | 63.2 | i | i
O=C(O)c1ccccc1C(=O)NNc1ccc(Cl)cc1Cl | i | 44 | i
CC(Sc1nc2ccccc2c(=O)n1C)C(=O)Nc1ccc2c(c1)OCCO2 (stereo not drawn) | i | i | 25
C[C@@H]1CN([C@H](C)CO)C(=O)c2cccc(NS(=O)(=O)c3ccc(F)cc3)c2O[C@@H]1CN(C)C | nt | i | i
CCOC(=O)c1ccc(NC(=S)NCC(O)c2ccccc2)cc1 (stereo not drawn) | i | nt | nt
C(=NOCc1ccccc1)c1cccnc1 | i | i | i
C[C@@H]1CCCCO[C@H](CN(C)C(=O)CCC(F)(F)F)[C@@H](C)CN([C@H](C)CO)C(=O)c2cc(NS(C)(=O)=O)ccc2O1 | nt | nt | i
C=CCNc1nc(Cl)nc(Nc2ccc([N+](=O)[O-])cc2)n1 | i | 44 | i
C[C@@H]1CN([C@@H](C)CO)C(=O)c2cc(NS(C)(=O)=O)ccc2O[C@H]1CN(C)Cc1ccc(-c2ccccc2)cc1 | nt | i | i
COc1ccc(/C(C)=N/NC(=O)c2ccncc2)cc1 | i | nt | i
Nc1nc(-c2ccc(Cl)cc2)nnc1-c1ccc(Br)cc1 | i | 43.5 | i
CC(C)C(c1nnnn1CC1CCCO1)N1CCN(C2CCCC2)CC1 (stereo not drawn) | 57 | nt | nt
C[C@@H](O)C#Cc1cnc2c(c1)C(=O)N([C@@H](C)CO)C[C@H](C)[C@H](CN(C)Cc1cccc(F)c1)O2 | nt | i | i
C[C@@H]1CN([C@H](C)CO)C(=O)c2cccc(NC(=O)Nc3ccccc3)c2O[C@H]1CN(C)S(=O)(=O)c1ccccc1 | nt | i | i
S=C(Nc1ccc2cn[nH]c2c1)Nc1ccc(Cl)cc1Cl | i | i | i
Clc1ccc(C2Nc3cccc4cccc(c34)N2)cc1Cl | 57.9 | i | i
CCCCc1ccc(NC(=S)N2CCN(c3ncccn3)CC2)cc1 | i | 43.0 | i
C[C@@H]1CN([C@H](C)CO)C(=O)c2cc(NC(=O)Nc3ccc(C(F)(F)F)cc3)ccc2O[C@H]1CN(C)Cc1ccc(C(=O)O)cc1 | nt | i | i
COc1cc(CNc2ncn[nH]2)ccc1OCC(=O)NC(C)(C)C | i | i | i
O=C(COC(=O)COc1cccc2ccccc12)NCC(F)(F)F | i | 43 | i
Cc1nn(-c2ccccc2)c(N2CCCC2)c1/C=N/NC(=O)c1ccccc1O | i | nt | nt
N#C[C@@H]1[C@H](c2ccc(C3=CCCC3)cc2)[C@@H](CO)N1C(=O)Cc1ccncc1 | nt | i | i
COc1ccc(-c2cnc3c(c2)C(=O)N([C@@H](C)CO)C[C@H](C)[C@@H](CN(C)C)O3)cc1 | nt | i | i
c1ccc(CCc2nc(-c3ccc(-n4cccc4)cc3)no2)cc1 | i | i | i
SMILES | Vif inh | FGF22 binding | F508del corr
O=C(NCCN1CCCCC1)[C@@H]1[C@@H](CO)[C@@H]2Cn3c(cccc3=O)[C@@H]2N1Cc1ccccn1 | nt | i | nt
COc1cc(/C=C/C(=O)Nc2ccc(OC)c(S(=O)(=O)N3CCOCC3)c2)ccc1OC(F)F | i | 1.6 | i
O=C(Nc1ccc(C(F)(F)F)cc1)N[C@@H]1CC[C@@H](CC(=O)N2CCCCC2)O[C@H]1CO | nt | i | i
C[C@@H]1CN([C@H](C)CO)C(=O)Cc2cc(NS(=O)(=O)c3ccc(Cl)cc3)ccc2O[C@@H]1CN(C)Cc1ccc(Cl)c(Cl)c1 | nt | i | i
C[C@@H]1CN([C@H](C)CO)C(=O)c2cc(NC(=O)NC3CCCCC3)ccc2O[C@@H](C)CCCCO[C@@H]1CN(C)S(=O)(=O)c1ccc(Cl)cc1 | nt | i | i
COc1ccc(CC(=O)Nc2cc(S(=O)(=O)N3CCOCC3)ccc2N2CCOCC2)cc1 | i | 43 | i
C[C@H]1CCCCO[C@H](CN(C)C(=O)Nc2ccc(C(F)(F)F)cc2)[C@@H](C)CN([C@@H](C)CO)C(=O)c2cc(NC(=O)Nc3cccc4ccccc34)ccc2O1 | nt | i | i
C=CCNC(=O)c1ccccc1NC(=O)COc1ccccc1 | i | i | i
CCN(CCCNC(=O)C1CCC(=O)N1Cc1ccccc1Cl)c1cccc(C)c1 (stereo not drawn) | i | nt | nt
O=C(NCC[C@@H]1CC[C@@H](NS(=O)(=O)c2ccc(Oc3ccccc3)cc2)[C@H](CO)O1)C1CC1 | nt | i | i
C#CCOCCOCCOCCNc1nc(N2CCN(C(=O)C([C@@H](C)O)n3cc([C@@H](N)CCCCN)nn3)CC2)nc(N2CCN(C(=O)[C@H](CCCCN)n3cc([C@@H](N)[C@H](C)CC)nn3)CC2)n1 (stereo partly drawn) | i | i | i
COc1ccc(C(=O)OCC(=O)N2C(C)CCCC2C)cc1[N+](=O)[O-] (stereo not drawn) | i | 43 | i
COC(=O)C[C@H]1CC[C@H]2[C@H](COc3ccc(NC(=O)Nc4ccc(C#N)cc4)cc3C(=O)N2C)O1 | nt | i | i
